Laboratory results taken from PubChem BioAssay AID1159580 (chemical genetic matrix, 2015).
Hit rate of the full screen: of about 5,500 compounds, about 2,000 (36%) were called active. Another 18% or so got no clear call; they are omitted. Cut-off read from the data, not from the text of the source: active = normalized growth mostly below about 0.91 (no sharp cut-off); inconclusive = no clear call, values can overlap the other calls; inactive = mostly above about 0.92. The list shows a part of the results.

Experiment: chemical genetic growth profiling, strain panel (AID 1159580);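 note: tested at 20 µM; growth read once vehicle control cultures reached saturation at 30 °C; 1 = growth at the plate median or of vehicle wells; lower values mean less growth of the strain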
Settings: growth OD
[1] = S. cerevisiae deletion strains, locus YDL101C, strain DUN1, active compounds read low
[2] = S. cerevisiae deletion strains, locus YHR030C, strain SLT2, active compounds read low
[3] = S. cerevisiae deletion strains, locus YAL013W, strain DEP1, active compounds read low
[4] = S. cerevisiae deletion strains, locus YBR229C, strain ROT2, active compounds read low
[5] = S. cerevisiae deletion strains, locus YDL134C, strain PPH21, active compounds read low
[6] = S. cerevisiae deletion strains, locus YDR150W, strain NUM1, active compounds read low
[7] = S. cerevisiae deletion strains, locus YEL061C, strain CIN8, active compounds read low
[8] = S. cerevisiae deletion strains, locus YGR078C, strain PAC10, active compounds read low
[9] = S. cerevisiae deletion strains, locus YGR229C, strain SMI1, active compounds read low
[10] = S. cerevisiae deletion strains, locus YHR087W, strain rtc3, active compounds read low
[11] = S. cerevisiae deletion strains, locus YJR043C, strain POL32, active compounds read low
[12] = S. cerevisiae deletion strains, locus YJR075W, strain HOC1, active compounds read low
[13] = S. cerevisiae deletion strains, locus YLR039C, strain RIC1, active compounds read low
[14] = S. cerevisiae deletion strains, locus YLR058C, strain SHM2 (second series), active compounds read low
[15] = S. cerevisiae deletion strains, locus YLR085C, strain ARP6, active compounds read low
[16] = S. cerevisiae deletion strains, locus YLR262C, strain YPT6, active compounds read low
[17] = S. cerevisiae deletion strains, locus YML094W, strain GIM5, active compounds read low
[18] = S. cerevisiae deletion strains, locus YMR219W, strain ESC1, active compounds read low
[19] = S. cerevisiae deletion strains, locus YMR263W, strain SAP30, active compounds read low
[20] = S. cerevisiae deletion strains, locus YNL153C, strain GIM3, active compounds read low
[21] = S. cerevisiae deletion strains, locus YNL298W, strain CLA4 (second series), active compounds read low
[22] = S. cerevisiae deletion strains, locus YNL322C, strain KRE1, active compounds read low
[23] = S. cerevisiae deletion strains, locus YNR030W, strain Alg12, active compounds read low
[24] = S. cerevisiae deletion strains, locus YPL055C, strain LGE1, active compounds read low
[25] = S. cerevisiae deletion strains, locus YPL241C, strain CIN2, active compounds read low
[26] = S. cerevisiae deletion strains, locus YPR135W, strain CTF4, active compounds read low
[27] = S. cerevisiae deletion strains, locus YMR307W, strain GAS1, active compounds read low

Measured: normalized growth

Clc1ccc(CN2CCN(c3cccc4[nH]ccc34)CC2)cc1Cl
inactive: S. cerevisiae deletion strains, locus YAR019C, strain CDC15, active compounds read low 0.997 | S. cerevisiae deletion strains, locus YBL105C, strain PKC1, active compounds read low 0.993 | S. cerevisiae deletion strains, locus YBR135W, strain CKS1, active compounds read low 0.995 | S. cerevisiae deletion strains, locus YBR136W, strain MEC1, active compounds read low 0.994 | S. cerevisiae deletion strains, locus YBR160W, strain CDC28, active compounds read low 0.986 | S. cerevisiae deletion strains, locus YDL017W, strain CDC7, active compounds read low 0.994 | S. cerevisiae deletion strains, locus YDL028C, strain MPS1, active compounds read low 0.999 | [1] 0.988 | S. cerevisiae deletion strains, locus YDL108W, strain KIN28, active compounds read low 0.983 | S. cerevisiae deletion strains, locus YDL132W, strain cdc53, active compounds read low 0.993 | S. cerevisiae deletion strains, locus YDL214C, strain PRR2, active compounds read low 0.962 | S. cerevisiae deletion strains, locus YDR052C, strain DBF4, active compounds read low 0.996 | S. cerevisiae deletion strains, locus YDR054C, strain cdc34, active compounds read low 0.993 | S. cerevisiae deletion strains, locus YDR226W, strain ADK1, active compounds read low 0.984 | S. cerevisiae deletion strains, locus YDR477W, strain SNF1, active compounds read low 0.972 | S. cerevisiae deletion strains, locus YER123W, strain YCK3, active compounds read low 0.917 | S. cerevisiae deletion strains, locus YER133W, strain GLC7, active compounds read low 0.977 | S. cerevisiae deletion strains, locus YFL009W, strain cdc4, active compounds read low 0.986 | S. cerevisiae deletion strains, locus YFL029C, strain CAK1, active compounds read low 0.994 | S. cerevisiae deletion strains, locus YFR003C, strain YPI1, active compounds read low 0.992 | S. cerevisiae deletion strains, locus YFR019W, strain FAB1, active compounds read low 0.971 | S. cerevisiae deletion strains, locus YFR028C, strain CDC14, active compounds read low 0.991 | S. cerevisiae deletion strains, locus YGR040W, strain KSS1, active compounds read low 0.962 | S. cerevisiae deletion strains, locus YGR052W, strain FMP48, active compounds read low 1.1 | S. cerevisiae deletion strains, locus YGR092W, strain DBF2, active compounds read low 0.942 | S. cerevisiae deletion strains, locus YHR079C, strain IRE1, active compounds read low 1.11 | S. cerevisiae deletion strains, locus YHR082C, strain KSP1, active compounds read low 1.09 | S. cerevisiae deletion strains, locus YHR205W, strain SCH9, active compounds read low 0.974 | S. cerevisiae deletion strains, locus YIL147C, strain SLN1, active compounds read low 0.992 | S. cerevisiae deletion strains, locus YJL095W, strain BCK1, active compounds read low 1.1 | S. cerevisiae deletion strains, locus YJL128C, strain PBS2, active compounds read low 0.946 | S. cerevisiae deletion strains, locus YJL157C, strain FAR1, active compounds read low 0.968 | S. cerevisiae deletion strains, locus YJR016C, strain ILV3, active compounds read low 0.993 | S. cerevisiae deletion strains, locus YJR066W, strain TOR1 (second series), active compounds read low 0.958 | S. cerevisiae deletion strains, locus YJR066W, strain TOR1, active compounds read low 1.13 | S. cerevisiae deletion strains, locus YKL048C, strain ELM1, active compounds read low 0.988 | S. cerevisiae deletion strains, locus YKL067W, strain YNK1, active compounds read low 0.982 | S. cerevisiae deletion strains, locus YKL101W, strain HSL1, active compounds read low 0.968 | S. cerevisiae deletion strains, locus YKL193C, strain SDS22, active compounds read low 0.992 | S. cerevisiae deletion strains, locus YKL203C, strain TOR2, active compounds read low 1.04 | S. cerevisiae deletion strains, locus YLR113W, strain HOG1, active compounds read low 1.07 | S. cerevisiae deletion strains, locus YLR133W, strain CKI1, active compounds read low 0.977 | S. cerevisiae deletion strains, locus YLR403W, strain SFP1, active compounds read low 0.965 | S. cerevisiae deletion strains, locus YML070W, strain DAK1, active compounds read low 0.964 | S. cerevisiae deletion strains, locus YMR001C, strain CDC5, active compounds read low 0.993 | S. cerevisiae deletion strains, locus YMR205C, strain PFK2 (second series), active compounds read low 0.976 | S. cerevisiae deletion strains, locus YMR277W, strain FCP1, active compounds read low 1 | S. cerevisiae deletion strains, locus YNL006W, strain LST8, active compounds read low 0.999 | S. cerevisiae deletion strains, locus YNL020C, strain ARK1, active compounds read low 0.981 | S. cerevisiae deletion strains, locus YNL161W, strain CBK1, active compounds read low 0.998 | S. cerevisiae deletion strains, locus YNL183C, strain NPR1, active compounds read low 1.11 | S. cerevisiae deletion strains, locus YNL207W, strain RIO2, active compounds read low 0.993 | S. cerevisiae deletion strains, locus YNL222W, strain SSU72, active compounds read low 0.992 | S. cerevisiae deletion strains, locus YNL307C, strain MCK1 (second series), active compounds read low 0.995 | S. cerevisiae deletion strains, locus YOL078W, strain AVO1, active compounds read low 0.996 | S. cerevisiae deletion strains, locus YOL136C, strain PFK27, active compounds read low 0.974 | S. cerevisiae deletion strains, locus YOR061W, strain CKA2, active compounds read low 0.955 | S. cerevisiae deletion strains, locus YOR119C, strain RIO1, active compounds read low 1.03 | S. cerevisiae deletion strains, locus YOR231W, strain MKK1, active compounds read low 1.08 | S. cerevisiae deletion strains, locus YOR329C, strain SCD5, active compounds read low 0.999 | S. cerevisiae deletion strains, locus YPL031C, strain PHO85, active compounds read low 0.977 | S. cerevisiae deletion strains, locus YPL153C, strain RAD53, active compounds read low 0.97 | S. cerevisiae deletion strains, locus YPL204W, strain HRR25, active compounds read low 0.979 | S. cerevisiae deletion strains, locus YPL209C, strain IPL1, active compounds read low 0.997 | S. cerevisiae deletion strains, locus YPL256C, strain CLN2, active compounds read low 1.07 | S. cerevisiae deletion strains, locus YPR025C, strain CCL1, active compounds read low 0.995 | S. cerevisiae deletion strains, locus YPR106W, strain ISR1, active compounds read low 0.99 | S. cerevisiae deletion strains, locus YPR111W, strain DBF20, active compounds read low 0.992 | S. cerevisiae deletion strains, strain NNK1, active compounds read low 0.993 | S. cerevisiae deletion strains, strain TSCII, active compounds read low 1
active: [2] 1.16 [resistant]

c1ccc(CN2CCC(n3nnc4cccnc43)CC2)cc1
inactive: [3] 0.995 | [4] 1.01 | S. cerevisiae deletion strains, locus YCL061C, strain MRC1, active compounds read low 1.02 | [1] 0.987 | [5] 0.993 | [6] 0.997 | [7] 1.01 | [8] 1.01 | [9] 0.997 | [2] 0.995 | [10] 1.01 | [11] 1.01 | [12] 1 | [13] 1 | [14] 1.04 | [15] 0.995 | [16] 0.957 | [17] 0.984 | [18] 1 | [19] 1.01 | [20] 1.01 | [21] 0.965 | [22] 0.996 | [23] 1.01 | [24] 1.03 | [25] 0.983 | [26] 1.01

CC1(C)CCC=[N+]1[O-]
inactive: [3] 1 | S. cerevisiae deletion strains, locus YAL040C, strain CLN3, active compounds read low 1.04 | S. cerevisiae deletion strains, locus YCL061C, strain MRC1 (second series), active compounds read low 1.01 | [6] 1 | S. cerevisiae deletion strains, locus YDR363W, strain ESC2, active compounds read low 1.02 | S. cerevisiae deletion strains, locus YER002W, strain NOP16, active compounds read low 0.98 | [9] 1.05 | [12] 1.03 | [19] 1 | [27] 1.01 | S. cerevisiae deletion strains, locus YNL175C, strain NOP13, active compounds read low 0.993 | S. cerevisiae deletion strains, locus YNL197C, strain WHI3, active compounds read low 1.01 | S. cerevisiae deletion strains, locus YNL224C, strain SQS1, active compounds read low 1 | [22] 1.01 | S. cerevisiae deletion strains, locus YOR083W, strain WHI5 (second series), active compounds read low 1.03 | [25] 1

CCOC(=O)CSc1nc2cc(C(F)(F)F)cnc2n1C
inactive: [3] 0.984 | [4] 0.98 | [1] 1.01 | [5] 0.975 | [6] 0.99 | [7] 0.993 | [8] 0.983 | [9] 1.01 | [2] 0.909 | [10] 0.96 | [11] 0.988 | [12] 0.997 | S. cerevisiae deletion strains, locus YKL190W, strain CNB1, active compounds read low 1.01 | [13] 1.05 | [14] 0.985 | [15] 1.04 | [16] 1.03 | [17] 0.952 | [18] 0.989 | [19] 0.99 | [27] 1.19 | [20] 1 | [21] 0.961 | [22] 0.982 | [23] 0.988 | S. cerevisiae deletion strains, locus YOL006C, strain TOP1, active compounds read low 0.942 | [24] 0.981 | [25] 1.07 | [26] 0.912

COC(OC)c1cc(=O)[nH]c(=S)[nH]1
inactive: [3] 1.01 | [4] 1.02 | [1] 1 | [5] 1.02 | [6] 0.918 | [7] 1.04 | [8] 1.03 | [2] 1.06 | [10] 1.01 | S. cerevisiae deletion strains, locus YJL187C, strain SWE1, active compounds read low 1.02 | [11] 1.01 | [12] 1.01 | [13] 1.07 | [14] 1.01 | [15] 1.11 | [16] 1.03 | [17] 1.02 | [18] 1.01 | [19] 1.03 | [27] 1.12 | [20] 1.01 | [21] 1.08 | [22] 1.01 | [23] 1.02 | [24] 0.935 | [25] 0.913 | [26] 1.03 | S. cerevisiae strains, strain wild type, active compounds read low 1.01
